According to PubChem BioAssay AID1259415 (National Center for Advancing Translational Sciences (NCATS), 2018):
Among all 410,000 compounds or so, about 18,000 (4.4%) were called active. Roughly 7% stayed inconclusive and do not appear here. The list comes from a sample in which actives are over-represented; it also holds similar structures and randomly drawn compounds. A number with no mark means an inactive call. Cut-off read from the data, not from the text of the source: active = activity change below about -60%; inconclusive = no clear call, values can overlap the other calls; inactive = above about -39%.

Test: qHTS Assay for inhibitors of the human cytomegalovirus (HCMV)
Details: HFF cells, HCMV-luciferase reporter, 72 h; at 57.5 µM; stronger effect = lower value
Description: NCGC Assay Overview: Infection with human cytomegalovirus (HCMV) continues to pose significant threats for pregnant women and immunocompromised hosts. HCMV causes serious morbidity and mortality in transplant recipients, and congenital HCMV is the leading infectious cause of mental retardation and deafness in children. In the 1990s, the annual costs associated with the disease burden of congenital CMV were estimated at around $2 billion. A HCMV vaccine is not available yet and HCMV therapies result in intolerable side effects and emergence of drug resistant viruses. […] Towards this goal we have developed and characterized a luciferase HCMV reporter that was initially used in 96 well plates and then optimized to 1536-well plates for utilization in screening of the MLSMR collection, the NGCG diversity collection and the NCGC Pharmaceutical Collection of approved and investigational drugs.
NCGC Assay Protocol Summary:
This is a cell-based assay for HCMV inhibition in HFFs cells. The screening used 2 compound doses and the HCMV-luciferase at MOI of 1 PFU/cell. Cells were treated and infected with HCMV. At 72 h post infection cell lysates were collected and luciferase activity was determined using the Glomax-Multi + Detection System (Promega, Madison, WI). Data were normalized to the controls for basal activity (buffer only) and known HCMV inhibitors Salinmoycin.
1536-well assay protocol for the assay:
(1) Add 3 ul CMV/HFF cell culture. 1000 cells/well in DMEM nirmal media.
(2) Incubate 16 hr at 37C.
(3) Add 23 nl control compound, 10uM of Salinomycin.
(4) Add 23 nl compounds in DMSO solution.
(5) Add 3 ul CMV suspension. Final 1 puf/ul, Virus stock 2000pfu/ul
(6) Incubate 72 hrs at 37C.
(7) Add 4 ul OneGlo Luc Reagent.
(8) Incubate 5 min at room temperature.
% is set by controls: 0 for no effect and ±100 for the full control effect.

Row | SMILES | activity change, negative = inhibition
1 | CCOC(=O)c1cc(OC(=O)c2ccccc2Cl)n(-c2ccccc2)n1 | -20.3%
2 | COc1ccccc1C(=O)Oc1ccc(N2C(=O)CCC2=O)cc1 | -9.72%
3 | Cc1ccc2ncc(C(=O)Nc3ccc(OC(F)(F)F)cc3)c(=O)n2c1 | 19.1%
4 | COc1ccc(N2CCN(C3=NS(=O)(=O)C(c4cccc(Br)c4)=C3C)CC2)cc1 | -29.4%
5 | Cc1ccc(-n2c(SCC(=O)c3ccccc3)nc3c([nH]c4ccccc43)c2=O)cc1 | 37%
6 | O=c1[nH]c(-c2ccccc2)cn1C1CCN(Cc2ccc(-c3nc4ccc(F)cc4nc3-c3ccccc3)cc2)CC1 | 54.8%
7 | COc1ccc(-c2nc3ccccc3s2)cc1NC(=O)COc1ccccc1C | 47.9%
8 | COc1cc(OC)c(OC)cc1/C=C/c1nc2cc3ccccc3cc2c(=O)n1-c1ccc(F)c(Cl)c1 | 11%
9 | Clc1ccccc1CSc1nncn2c1cc1occc12 | -18.9%
10 | CC(=O)NC(c1cccs1)c1cc(Br)c2cccnc2c1O (stereo not drawn) | -100% (active)
11 | O=C(NCCCN1CCCC1=O)c1ccc(S(=O)(=O)Nc2ccccc2)cc1 | -28.4%
12 | Cc1ccsc1C1C(C#N)=C(N)OC2=C1C(=O)CC(C)C2 (stereo not drawn) | 68.7%
13 | Cc1cc(=O)oc2cc(OCC3CC(c4ccccc4Cl)=NO3)ccc12 (stereo not drawn) | -90.9% (active)
14 | CC(Sc1nnc2c(n1)C1CCC2(C)C1(C)C)C(=O)Nc1ccccc1 (stereo not drawn) | -60.9% (active)
15 | CCc1ccc(NC(=O)Cn2c(=O)n(CCC(=O)NCc3ccc4c(c3)OCO4)c(=O)c3ccccc32)cc1 | 7.9%
16 | O=C(Nc1nnc(C2=COCCO2)o1)c1ccc([N+](=O)[O-])s1 | -20.1%
17 | CCC(C)c1ccc2oc(-c3ccc(NC(=O)c4cc5ccccc5o4)cc3)nc2c1 (stereo not drawn) | -17.9%
18 | CC1(C)N=C(SCc2ccccc2Cl)c2ccccc2N1 | 5.15%
19 | O=C(Nc1ccc(CSc2ccccc2)cc1)c1ccc(CN2CCOCC2)cc1 | -79.7% (active)
20 | Cn1nc(-c2ccccc2)c(-c2ccccc2)c(C(=O)Nc2ccc(S(N)(=O)=O)cc2)c1=O | 6.63%
21 | Cc1[nH]c2ccccc2c1/C=C(/C#N)C(=O)NC(C)C | -36.7%

Row | SMILES | activity change, negative = inhibition
22 | COc1ccc(CC(=O)Nc2nc(-c3ccc(F)c(F)c3)cs2)cc1OC | -78.6% (active)
23 | CC(=O)Nc1ccc(NC(=O)CSc2nnc3c4cc(Br)ccc4n(C)c3n2)cc1 | 38.8%
24 | Cc1ccccc1C(=O)Nc1cc(C)c(O)c(-c2nc3ccccc3o2)c1 | -13.9%
25 | COc1ccc(S(=O)(=O)N2CCCCC2c2cc(C(=O)NCc3ccc(F)cc3)no2)cc1 (stereo not drawn) | -15%
26 | COc1ccccc1N1CCC(N2CCN(CC(C)(C)C)C(CCO)C2)CC1 (stereo not drawn) | 33.4%
27 | COc1ccc(CCN2C(=O)c3oc4cc(C)cc(C)c4c(=O)c3C2c2ccccc2F)cc1OC (stereo not drawn) | -2.86%
28 | COC(=O)c1ccc(NC(=O)CN(c2ccc(C)cc2)S(=O)(=O)c2c(C)n[nH]c2C)cc1 | 30%
29 | CC(=NNC(=S)N1CCCCCC1)c1ccccn1 | -98.7% (active)
30 | ClC1(Cl)CC1CSc1ncn[nH]1 (stereo not drawn) | 62.8%
31 | COc1ccc(C2c3ccc(O)cc3Oc3ncn(CCCO)c(=N)c32)cc1OC (stereo not drawn) | 0%
32 | Cn1cnnc1SCC(=O)NNC(=O)COc1ccc(Br)cc1 | -26.5%
33 | CCOc1ccc(OCC)c(NS(=O)(=O)c2ccc3[nH]c(=O)ccc3c2)c1 | 17.6%
34 | CC1(C)C(C=C(Cl)Cl)C1C(=O)NC(O)C(=O)c1ccccc1 (stereo not drawn) | -33.9%
35 | COc1ccc(-c2nc3scc(CCNS(=O)(=O)c4cc(F)ccc4OC)n3n2)cc1OC | 34.6%
36 | Cc1c(Cl)cccc1NC(=O)C1CCCN(C(=O)c2cnn(-c3ccccc3)c2-n2cccc2)C1 (stereo not drawn) | -29.6%
37 | OCCC1CN(Cc2ccc3nsnc3c2)CCN1C1CCCCC1 (stereo not drawn) | 11.1%
38 | COc1ccccc1-c1n[nH]nc1C1=CC(=O)CC(C)(C)C1 | -4.89%
39 | Cc1cccc(N(Cc2ccccc2)C(=O)c2ccccc2F)c1 | 1.73%
40 | Oc1cccc(/C=N/Nc2ccc(Cl)nn2)c1O | -95.1% (active)
41 | CCS(=O)(=O)N1CCC(N2CCN(c3ccccc3)CC2)CC1 | 12.5%
42 | CCn1cc(C(=O)N(C)Cc2ccccc2)c(=O)c2cc(S(=O)(=O)N3CCCCCC3)ccc21 | 4.41%

Row | SMILES | activity change, negative = inhibition
43 | Cc1ccc(Sc2ccncc2S(N)(=O)=O)cc1 | 55.9%
44 | CCCc1nn2c(=O)cc(COC(=O)c3ccc(NC(=O)COc4ccc(F)cc4)cc3)nc2s1 | -24.2%
45 | COc1ccc2oc(=O)c(-c3cn4c(n3)sc3cc(OC)ccc34)cc2c1 | -16.2%
46 | Cc1cc(OCCCC(=O)NCCN2C(=O)S/C(=C\c3cccnc3)C2=O)ccc1Cl | -21.9%
47 | CCOC(=O)C1=C(CC)Nc2ccccc2N=C1N | 40.2%
48 | COc1ccccc1NC(=O)C1=C(C)Nc2ncnn2C1c1sccc1C (stereo not drawn) | 18%
49 | O=C(NC1C2CC3CC(C2)CC1C3)c1ccc(N2CCNCC2)c([N+](=O)[O-])c1 (stereo not drawn) | 6.12%
50 | CCCCNC(=O)C(C)N(CCN(C)C)C(=O)CCCN1C(=O)NC(c2ccc(Cl)cc2)C(C(=O)OCc2ccccc2)=C1C (stereo not drawn) | -68% (active)
51 | Cc1c(C(=O)Nc2cccc(Cl)c2)oc2ccc(S(=O)(=O)N3CCOCC3)cc12 | 4.49%
52 | O=C(c1ccc(N2CCOCC2)c([N+](=O)[O-])c1)N1CCN(c2ccccc2F)CC1 | -77.5% (active)
53 | Cc1cc(NC(=O)c2cccc(Cl)c2)ccc1-c1cc2ccccc2oc1=O | 28.2%
54 | COc1cccc(NC(=O)c2ccccc2N(Cc2ccccc2)S(C)(=O)=O)c1 | -6.12%
55 | CCCc1ccc(OCc2ccc(C(=O)N/N=C/c3cccc([N+](=O)[O-])c3)o2)c(OC)c1 | -67.9% (active)
56 | CC(=O)c1ccccc1OCc1ccc(C(=O)c2ccccc2)cc1 | -23.4%
57 | N#Cc1cccc(NC(=O)COC(=O)c2ccccc2C(=O)c2ccc(Cl)c([N+](=O)[O-])c2)c1 | -99.2% (active)
58 | CCc1ccccc1NC(=O)CN(C)C(=O)c1cc(C2CC2)nn1-c1ccccc1 | -18%
59 | COc1cc(CN(CC2CCCO2)C(=O)c2ccccc2F)cc(OC)c1OC (stereo not drawn) | -11.3%
60 | CCOCCc1nn2c(=O)cc(COC(=O)CNC(=O)c3ccc(C(C)(C)C)cc3)nc2s1 | -3.83%
61 | CCN1CCN(CCCNC(=O)c2cnn(-c3ccc(C)cc3C)c2C2CCN(C(=O)OC(C)(C)C)CC2)CC1 | -13.5%
62 | O=C(Nc1cccc(C(=O)O)c1)/C(=C\c1ccccc1)NC(=O)c1ccc(Br)o1 | 23.2%
63 | COc1ccc(CCNS(=O)(=O)c2cccc([N+](=O)[O-])c2)cc1 | -2.78%

Row | SMILES | activity change, negative = inhibition
64 | COc1cc(OC)cc(-c2nc3nc(C)c(CCC(=O)Nc4ccccc4)c(C)n3n2)c1 | 4.64%
65 | CCOc1ccc(-c2cc(C(=O)N/N=C/c3ccc(O)cc3)c3ccccc3n2)cc1 | -83% (active)
66 | CCOc1ccc(CCN2C(=O)C(=O)N([C@@H](Cc3ccc(O)cc3)CN3CCC[C@H]3CN3C(=O)C(=O)NC[C@@H]3CC(C)C)C[C@@H]2Cc2ccccc2)cc1 | -26.1%
67 | CCN(CC)P(=O)(/C(Cl)=C\Nc1c(C)n(C)n(-c2ccccc2)c1=O)N(CC)CC | 54%
68 | Cc1ccc(C(=O)CC2(O)C(=O)N(CCc3ccccc3)c3ccc(Br)cc32)cc1 (stereo not drawn) | -97.7% (active)
69 | CN(C)S(=O)(=O)c1ccc(C(=O)NCC(C)(C)N2CCOCC2)cc1 | -39.4%
70 | CCCCOc1ccc(CN2C(=O)C(=O)c3cc(Br)cc(C)c32)cc1OC | -102% (active)
71 | CC1CC(C)CN(C/C=C/c2ccccc2[N+](=O)[O-])C1 (stereo not drawn) | 71.9%
72 | Cc1ccc(N2C(=O)C3C4C=CC(CC4)C3C2=O)cc1Cl (stereo not drawn) | 2.41%
73 | COc1ccc(-c2noc(CSc3nnc(-c4ccccc4)n3-c3ccc(F)cc3)n2)c(OC)c1 | -21.4%
74 | Cc1ccc(S(=O)(=O)NC2CCCCCC2)cc1C(N)=O | -23.9%
75 | O=C(NN=Cc1ccccc1O)NN=Cc1ccccc1O | -96.4% (active)
76 | Cc1ccc(Nc2c(-c3ccc(C)s3)nc3ccccn23)cc1 | 74.5%
77 | CSc1ncnc2c1ncn2CC(=O)C1CCC2C3CCC4=CC(=O)CCC4(C)C3CCC12C (stereo not drawn) | -83% (active)
78 | CC1CCN(c2ccc([N+](=O)[O-])c(SCCO)c2)CC1 | -72.7% (active)
79 | COc1ccc(-c2cc(C(=O)N3CCN(c4ccc(F)cc4)CC3)no2)cc1 | -76% (active)
80 | Cc1ccc(C(=O)N2c3ncnn3C3(CCCCC3)[C@@H]3CCCC[C@@H]32)cc1 | -15.5%
81 | CCOc1ccc(C2C3=C(CCCC3=O)N(CC(=O)O)C3=C2C(=O)CCC3)cc1 | -23.6%
82 | CC(C)(C)OC(=O)N1CCC(c2c(C(=O)N3CCc4ccccc4C3)cnn2-c2ccc(F)cc2)CC1 | 6.95%
83 | CC(C)c1ccc(Cn2c(COc3ccccc3)nc3ccccc32)cc1 | 57.2%
